The text below walks through data of PubChem BioAssay AID488890 (Southern Research Specialized Biocontainment Screening …, 2010).

SMILES strings stand for the structures. Out of some 320,000 compounds screened, about 1,300 (0.41%) were called active. Not shown: some 3% with an inconclusive outcome. No rule for the calls is given here. The list is a sample of the results. Results with a measured potency or affinity are listed apart.

A short description of the experiment: growth inhibition of non-replicating M. tuberculosis (AID 488890).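 Also: plate controls were DMSO cells for no effect and high antibiotic wells for full effect.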 The settings on record: Mycobacterium tuberculosis non-replicating, at 25 µM, stronger effect = higher value.
Take `C=CCN(C)NC(=O)Nc1ccccc1`: the inhibition stood at 6.98%.
As for `Cc1c(NC(=O)CCCCCN2C(=O)c3ccccc3C2=O)c(=O)n(-c2ccccc2)n1C`, the figure is -3.66%; as for `COc1cc(C(=O)N2CCC(NC(=O)C(Cc3ccccc3C)NC(C)=O)CC2)cc(OC)c1OC` (centres undefined), 3.5%; as for `COC(=O)Cn1c(C)nc([N+](=O)[O-])c1Br`, -5.82%.
To `Cc1c(Br)c([N+](=O)[O-])nn1CC(=O)c1ccccc1` belongs -6.01%.
With `Cc1nc([N+](=O)[O-])c(Br)n1CC(=O)c1cccc([N+](=O)[O-])c1`, the inhibition was found to be 68.4%.
`Cc1nc([N+](=O)[O-])cn1CC(=O)c1ccc(Cl)cc1`: the inhibition was -12.5%.
As for `COc1ccc(OC)c(C(c2nnnn2CC2CCCO2)N2CCN(C)CC2)c1` (centres undefined), the figure is 9.88%.
In the case of `COc1ccc(F)cc1S(=O)(=O)Nc1ccncc1`, the inhibition is 10.8%.
As for `N/C(COc1ncn(-c2ccccc2)n1)=N\S(=O)(=O)c1ccccc1`, the inhibition is 20.4%.
In the case of `CCOC(=O)C1CCCN(Cc2nc(N)nc(Nc3ccccc3)n2)C1` (centres undefined), the inhibition was 42%.
As for `O=C(NC1CCCC1)c1nc2c(nnn2Cc2ccccc2Cl)c(=O)[nH]1`, the figure is 79.4%; as for `O=C(NC1CC1)c1nc2c(nnn2Cc2ccccc2Cl)c(=O)[nH]1`, 17.4%; as for `Cn1c(CCc2ccccc2)nnc1SCC(=O)N1CCCC1`, -11.6%.
To `O=C1NC2(CCCCC2)N=C1c1ccccc1` belongs -21.1%; to `N#CC(C#N)=c1ccc2c(c1)N1C(c3ccccc3)=CC(c3ccccc3)C3CCCCC31N=2` (centres undefined), -0.07%.
To `CC(C)(c1ccccc1)c1ccc(OCC(O)CN2CCCC2)cc1` (centres undefined) belongs 50%; to `CCOc1ccc(OCC(O)CNC2CCN(Cc3ccccc3)CC2)cc1` (centres undefined), 35%; to `CC(C)(C)c1ccc(-n2ncc3c2CCCC3NC(=O)CN2CCOC2=O)cc1` (centres undefined), 10.9%.
With `COC(=O)Nc1ccc(S(=O)(=O)N2c3ccccc3CCC2C)cc1` (centres undefined), the inhibition worked out at 47.6%.
As to `Cc1ccc(S(=O)(=O)N2CCC(C(=O)OC(C)C(=O)N(C)c3ccccc3)CC2)cc1C` (centres undefined), the inhibition was 36%.
To `CCCCOc1ccc(Cn2c(=O)oc3ccccc32)cc1` belongs 59%.
To `CC(C)Oc1ccc(Cn2c(=O)oc3ccccc32)cc1` belongs 72%; to `CCSc1ncc(C)cc1[N+](=O)[O-]`, -10.3%.
To `O=C(c1cccs1)N1CCN(Cc2ccccn2)CC1` belongs -6.8%; to `Cc1cccc(Cn2c(Cc3ccccc3)nc3ccccc32)c1`, 46.2%.
In the case of `COCCOc1cc(N)c(Cl)cc1Cl`, the inhibition was found to be 10.4%.
As for `CCOC(=O)COc1cc(N2C(=O)CSCC2=O)c(Cl)cc1Cl`, the figure is -8.36%.
As for `CN(C)/C=N/c1ncc(-c2ncc(C(F)(F)F)cc2Cl)cn1`, the inhibition is -8.2%.
With `CCn1nccc1C(=O)Nc1cccc(C)c1C`, the inhibition turned out to be 5.9%.
To `COc1ccc(CC(C)CC(=O)Nc2ccc(OC)cc2)cc1` (centres undefined) belongs 49.1%; to `C=CCn1c(O)c(N=O)c2ccccc21`, -1.03%.
As to `O=C1N=c2ccccc2=C1c1c(O)[nH]c2c(C(F)(F)F)cccc12`, the inhibition came to 27.4%.
As for `C=CCn1c(O)c(C2=c3ccccc3=NC2=O)sc1=Nc1ccc(O)cc1`, the figure is 30.7%; as for `O=C1N=c2ccccc2=C1c1[nH]c(=S)[nH]c1O`, 9.01%; as for `Cc1ccc2c(c1)c(C1=NC(=S)NC1=O)c(O)n2C`, -2.45%.
As for `CCn1c(O)c(C2=c3ccccc3=NC2=O)c2cc(Br)ccc21`, the figure is 73.8%; as for `CC(C(=O)N1CCN=C1c1ccccc1)N1C(=O)c2ccccc2C1=O` (centres undefined), -7.08%.
Regarding `O=C(CN1C(=O)NC2(CCCCC2)C1=O)Nc1ccc(Cl)cc1`, the inhibition is -0.81%.
As for `C/C(=N/NC(=O)CCC(=O)Nc1ccc(Br)cc1)c1ccc(Br)cc1`, the figure is -21.4%.
To `O=C(NNC(=O)c1ccco1)c1ccccc1` belongs -6.91%.
Consider `O=C(NCc1ccccc1)c1ccco1`, for which the inhibition came to 64.3%.
To `Cc1ccc(/C=C2\SC(=S)N(CCC(=O)NCCCN3CCOCC3)C2=O)cc1` belongs 8.18%; to `CCOc1ccc(C(=O)c2cc([N+](=O)[O-])ccc2Cl)cc1`, 6.56%.
On to `O=C(c1ccc(S(=O)(=O)Nc2ccccc2)cc1)N1CCC1`, for which the inhibition was -11.7%.
`CCCNC1=C(C)C(=O)C2=C(C1=O)C(COC(N)=O)[C@]1(OC)C3NC3CN21` (some centres undefined): the inhibition was 55.1%.
Consider `COc1ccc(CCNC(=O)c2cc3cccc(OC)c3oc2=O)cc1OC`, for which the inhibition amounted to 0.35%.
To `CCN(CC)c1ccc2cc(C(N)=O)c(=N)oc2c1` belongs 31.1%; to `CCN(CC)c1ccc2cc(C(C)=O)c(=O)oc2c1`, 3.33%; to `COc1cccc2cc(C(=O)NCc3ccc(Cl)cc3)c(=O)oc12`, 57.8%.
As for `Cn1c(=O)c(=O)n(C)c2cc(S(=O)(=O)N3CCN(Cc4ccccc4)CC3)ccc21`, the figure is 5.19%; as for `Nc1nc(-c2ccc3ccccc3c2)c(C2(O)C(=O)Nc3c(Br)cc(F)cc32)s1` (centres undefined), 0.16%.
As for `COc1ccc(Cl)cc1NC(=O)CSc1nc(=O)n(CCN(C)C)c2c1CCCC2`, the figure is 16.1%; as for `Clc1ccccc1N/N=C/c1ccc2c(c1)OCO2`, 28.4%; as for `CCC(=O)N(C1=C(NC(C)C)C(=O)c2ccccc2C1=O)C(C)C`, 8.66%.
As for `CC(CCc1ccccc1)NC(=O)CN(C)Cc1ccc(F)cc1` (centres undefined), the inhibition was determined as 18%.
For the compound `CN(CC(=O)NCCc1ccc(F)cc1)Cc1ccccc1`, the inhibition was 20.9%.
To `CC(=O)N(C1=C(N)C(=O)c2ccccc2C1=O)c1ccccc1` belongs 4.83%; to `COC(=O)/C(=C/c1c[nH]c2ccccc12)[N+](=O)[O-]`, 9.02%; to `COc1ccc2cc(Br)ccc2c1CC(=O)NCC1CCCO1` (centres undefined), 14.2%.
Turning to `O=S(=O)(c1ccc2c(c1)OCCO2)N1CCN(S(=O)(=O)c2ccco2)CC1`, the inhibition came out at 16.7%.
To `c1ccc(-c2ccc(SCc3cccnc3)nn2)nc1` belongs 63.6%; to `c1ccc(CSc2ccc(-c3ccccn3)nn2)nc1`, 36.2%.
To `CCOC(=O)/C=C/C(=O)OCC(=O)Nc1ccc(Cl)cn1` belongs 0.76%; to `CS(=O)(=O)c1cnc(-c2ccccc2)nc1Oc1ccc(Cl)cc1`, -7.01%.
For the compound `O=P(O)(CCc1ccncc1)CN1CCCCC1`, the inhibition is -7.55%.
To `COc1cccc2c(N/N=C/c3ccccc3)cc(C)nc12` belongs 3.67%; to `COc1ccc2nc(C)cc(NCc3ccc(F)cc3)c2c1`, 38.9%.
To `COc1ccccc1/C=N/Nc1cc(C)nc2ccc(C)cc12` belongs -9.66%.
As for `COc1ccc(Nc2cc(C)nc3ccc(OC)cc23)cc1`, the inhibition was 41.2%.
As for `COc1ccc(Nc2cc(C)nc3ccccc23)cc1`, the figure is 36.9%.
As for `Cc1cc(N/N=C/c2ccc(N(C)C)cc2)c2ccccc2n1`, the figure is -1.58%; as for `COc1ccc(C(=O)COC(=O)C(CCSC)NC(=O)COc2ccccc2)c(OC)c1` (centres undefined), 30.9%; as for `COc1ccccc1OCC(=O)NCc1n[nH]c(=O)c2ccccc12`, -15.2%.
As to `O=C(COc1cccc2c1CCN(Cc1ccccc1)C2=O)N1CCCCC1`, the inhibition worked out at 10.8%.
`CCCC(=O)C1=C(O)C(C(=O)OC)C(C)(C)CC1=NCCc1ccc(OC)c(OC)c1` (centres undefined): the inhibition was determined as 19%.
As for `CCOc1ccc(-c2csc(NC(=O)CSCC(=O)O)n2)c2ccccc12`, the figure is 11.9%.
As for `Cc1cccc(N/C(N)=N/c2nc(CSc3ccc(Cl)cc3)cc(=O)[nH]2)c1`, the figure is -0.84%; as for `CN(Cc1ccc(F)cc1)C(=O)C(Cc1ccccc1)NC(=O)c1ccccc1` (centres undefined), -6.89%; as for `COc1ccc(Cc2nnc(NC(=O)c3ccc(C)cc3)s2)cc1OC`, -7.61%.
Turning to `CC(C)c1ccc(C2/C(=C(/O)c3ccccc3)C(=O)C(=O)N2CCCN2CCOCC2)cc1` (centres undefined), the inhibition was 3.66%.
Consider `Cc1ccc(S(=O)(=O)NC(CC(C)C)C(=O)Nc2ccncc2)cc1` (centres undefined), for which the inhibition was determined as 0.09%.
To `COc1ccc(OCC(=O)c2c(O)c3ccccc3oc2=O)cc1` belongs 23.3%; to `CC(=N)c1c(O)c2ccccc2oc1=O`, -3.72%; to `CCOc1ccc(OCC(=O)c2c(O)c3ccccc3oc2=O)cc1`, 29.5%.
As for `O=C(c1c(O)c2ccccc2oc1=O)C1CCC1`, the figure is 39%.
For the compound `Cc1ccccc1-c1nnc(SCC(=O)NC2CCCC2)n1C`, the inhibition worked out at 0.83%.
In the case of `C[C@H]1CN([C@@H](C)CO)C(=O)c2cc(NC(=O)C3CCCCC3)ccc2O[C@H]1CN(C)CC1CCCCC1`, the inhibition was 5.45%.
Regarding `CCc1ccc(CNC(=O)c2ccc(OC)c(OC3CCN(C(C)C)CC3)c2)nc1`, the inhibition was determined as 2.53%.
`Cc1cccc(NC(=O)CCc2nnc3ccc(NCc4ccco4)nn23)n1`: the inhibition is -10.9%.
To `COc1ccc(-c2cnn3c4c(c(C)nc23)CCN4C(C)C)cc1OC` belongs 6.73%.
To `CCOC(=O)Nc1ccc2c(c1)N(C(=O)CCN1CCOCC1)c1ccccc1S2` belongs 20.2%; to `CCOC(=O)Nc1ccc2c(c1)Sc1ccccc1N2C(=O)CCN1CCOCC1`, 39.8%; to `CCOC(=O)Nc1ccc2c(c1)N(C(=O)CN)c1ccccc1CC2`, 22.7%.
As for `CCOC(=O)Nc1ccc2c(c1)N(C(=O)CCN(C)C)c1ccccc1CC2`, the figure is -1.89%; as for `O=C(CN1CCCCCC1)Nc1cc(C(F)(F)F)ccc1Cl`, 1.63%.
As to `COc1ccc(CNC(=O)C(NC(C)=O)C(C)C)cc1OC` (centres undefined), the inhibition is -1.56%.
As for `COc1ccc([N+](=O)[O-])cc1N(CC(O)CN1C(=O)NC(C)(C)C1=O)S(=O)(=O)c1ccccc1` (centres undefined), the figure is -14.2%; as for `Cc1nnc(NC(=O)C2=COCCO2)s1`, -3.76%; as for `CCOc1ccc(C(=O)NC2CCCCCCC2)cc1`, 77.1%.
As for `Cc1c(Cl)cccc1NC(=O)c1ccc(OCC(=O)NCc2ccccc2)cc1`, the figure is -7.76%.
To `CCC(=O)c1ccc(OCC(=O)OCC(=O)NC2CCCCCC2)cc1` belongs 20.5%; to `Cc1ccc(C(=O)NC2CCCC2)s1`, 56.2%.
Turning to `CCOC(=O)Nc1cccc(Cl)c1C`, the inhibition turned out to be 20.8%.
Regarding `O=C(NC1CCCC1)c1ccc(Cl)s1`, the inhibition was 75.8%.
On to `CN(Cc1ccccc1)C(=O)COC(=O)c1cc(=O)c2ccccc2o1`, for which the inhibition was -3.1%.
To `COc1ccccc1C(=O)Nc1nc2cc3c(cc2s1)OCO3` belongs -15.7%; to `O=C(Nc1cc(F)ccc1F)c1ccc(-n2cncn2)c([N+](=O)[O-])c1`, 3.94%.
Regarding `COc1ccc(NC(=O)C2CC(=O)n3ncnc3N2)cc1` (centres undefined), the inhibition was -0.6%.
To `COc1cc(-c2nc(-c3ccccc3)c(-c3cccs3)[nH]2)cc(OC)c1OC` belongs -1.14%; to `Cc1ccc(C(=O)NC(C)c2ccc(S(N)(=O)=O)cc2)s1` (centres undefined), -0.6%; to `CC(=O)Nc1ccc(NC(=O)CSc2nnc(CC(C)O)n2-c2ccccc2)cc1` (centres undefined), -7.33%.
To `O=C(CN1CCN(S(=O)(=O)c2ccc(F)cc2)CC1)Nc1ccc(Cl)cn1` belongs 37.8%; to `FC(F)(F)c1cccc(Cc2noc(CN3CCCC(CN4CCCC4)C3)n2)c1` (centres undefined), 51%.
